According to PubChem BioAssay AID1159580 (chemical genetic matrix, 2015):
Out of some 5,500 compounds screened, about 2,000 (36%) were called active. Roughly 18% stayed inconclusive and do not appear here. Rule as the data show it: active = normalized growth mostly below about 0.91 (no sharp cut-off); inconclusive = no clear call, values can overlap the other calls; inactive = mostly above about 0.92. The list shows a part of the results.

Test: chemical genetic growth profiling, strain panel (AID 1159580);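 also: tested at 20 µM; growth read once vehicle control cultures reached saturation at 30 °C; 1 = growth at the plate median or of vehicle wells; lower values mean less growth of the strain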
Conditions: S. cerevisiae deletion strains, growth OD

Measured: normalized growth

CC(=O)O.CC(=O)O.[Cd]
inactive: locus YJL129C, strain trk1, hits give low values 1.1
active: locus YAL013W, strain DEP1, hits give low values 0.225 | locus YAL021C, strain ccr4, hits give low values 0.629 | locus YAL026C, strain drs2, hits give low values 0.436 | locus YAL030W, strain snc1, hits give low values 0.77 | locus YBL061C, strain skt5, hits give low values 0.771 | locus YBR009C, strain hhf1, hits give low values 0.606 | locus YBR021W, strain FUR4, hits give low values 0.106 | locus YBR023C, strain chs3, hits give low values 0.743 | locus YBR171W, strain sec66, hits give low values 0.786 | locus YBR229C, strain ROT2, hits give low values 0.747 | locus YBR231C, strain swc5, hits give low values 0.666 | locus YBR279W, strain paf1, hits give low values 0.635 | locus YCL011C, strain gbp2, hits give low values 0.632 | locus YCL016C, strain dcc1, hits give low values 0.754 | locus YCL029C, strain bik1, hits give low values 0.313 | locus YCL061C, strain MRC1, hits give low values 0.783 | locus YCL069W, strain vba3, hits give low values 0.762 | locus YCR088W, strain abp1, hits give low values 0.654 | locus YDL005C, strain med2, hits give low values 0.513 | locus YDL035C, strain GPR1, hits give low values 0.243 | locus YDL040C, strain nat1, hits give low values 0.589 | locus YDL074C, strain BRE1, hits give low values 0.25 | locus YDL101C, strain DUN1, hits give low values 0.177 | locus YDL134C, strain PPH21, hits give low values 0.467 | locus YDL185W, strain tfp1, hits give low values 0.482 | locus YDL192W, strain arf1, hits give low values 0.144 | locus YDR001C, strain nth1, hits give low values 0.845 | locus YDR069C, strain doa4, hits give low values 0.107 | locus YDR101C, strain arx1, hits give low values 0.319 | locus YDR137W, strain rgp1, hits give low values 0.375 | locus YDR150W, strain NUM1, hits give low values 0.175 | locus YDR159W, strain sac3, hits give low values 0.828 | locus YDR162C, strain NBP2, hits give low values 0.111 | locus YDR195W, strain ref2 0.512 | locus YDR297W, strain sur2, hits give low values 0.727 | locus YDR318W, strain mcm21, hits give low values 0.264 | locus YDR334W, strain swr1, hits give low values 0.532 | locus YDR335W, strain msn5, hits give low values 0.782 | locus YDR388W, hits give low values 0.0738 | locus YDR392W, strain spt3, hits give low values 0.299 | locus YDR502C, strain sam2, hits give low values 0.464 | locus YEL003W, strain gim4, hits give low values 0.681 | locus YEL037C, strain rad23, hits give low values 0.786 | locus YEL061C, strain CIN8 (second series), hits give low values 0.866 | locus YEL061C, strain CIN8, hits give low values 0.342 | locus YER015W, strain faa2, hits give low values 0.632 | locus YER016W, strain bim1, hits give low values 0.702 | locus YER110C, hits give low values 0.499 | locus YER111C, strain swi4, hits give low values 0.872 | locus YER155C, strain BEM2 (second series), hits give low values 0.446 | locus YER155C, strain BEM2, hits give low values 0.519 | locus YER167W, strain BCK2, hits give low values 0.269 | locus YFR010W, strain ubp6, hits give low values 0.356 | locus YGL078C, strain dbp3, hits give low values 0.466 | locus YGL086W, strain mad1, hits give low values 0.256 | locus YGL167C, strain pmr1, hits give low values 0.493 | locus YGL173C, strain kem1, hits give low values 0.68 | locus YGL227W, strain vid30, hits give low values 0.901 | locus YGL240W, strain doc1, hits give low values 0.711 | locus YGL248W, strain PDE1, hits give low values 0.356 | locus YGL253W, strain hxk2, hits give low values 0.825 | locus YGR078C, strain PAC10, hits give low values 0.721 | locus YGR135W, strain pre9, hits give low values 0.565 | locus YGR229C, strain SMI1, hits give low values 0.11 | locus YGR252W, strain gcn5, hits give low values 0.253 | locus YHR013C, strain ard1, hits give low values 0.303 | locus YHR027C, strain rpn1, hits give low values 0.58 | locus YHR030C, strain SLT2, hits give low values 0.508 | locus YHR079C, strain IRE1 (second series), hits give low values 0.196 | locus YHR094C, strain hxt1, hits give low values 0.529 | locus YHR129C, strain ARP1, hits give low values 0.563 | locus YHR142W, strain chs7, hits give low values 0.761 | locus YHR200W, strain rpn10, hits give low values 0.513 | locus YIL066C, strain RNR3, hits give low values 0.27 | locus YIL073C, strain SPO22, hits give low values 0.134 | locus YIL125W, strain kgd1, hits give low values 0.356 | locus YIR030C, strain dcg1, hits give low values 0.383 | locus YJL092W, strain hpr5, hits give low values 0.744 | locus YJL095W, strain BCK1 (second series), hits give low values 0.669 | locus YJL095W, strain BCK1, hits give low values 0.266 | locus YJL115W, strain asf1, hits give low values 0.858 | locus YJL134W, strain LCB3, hits give low values 0.643 | locus YJL154C, strain vps35, hits give low values 0.485 | locus YJL164C, strain tpk1, hits give low values 0.684 | locus YJL166W, strain qcr8, hits give low values 0.59 | locus YJL168C, strain set2, hits give low values 0.4 | locus YJL187C, strain SWE1 (second series), hits give low values 0.326 | locus YJL187C, strain SWE1, hits give low values 0.771
